This is an account of results in publication PMC10726135, “HNF4α isoforms regulate the circadian balance between carbohydrate and lipid metabolism in the liver”.

The full ranking holds about 18,000 sequences; the median of “log2 normalized intensity” is about 0.36, and the highest 2% start at about 7.3. The sample as a whole holds a higher share of the highest values than the screen did.

This experiment has as its target T1, HNF4alpha8 (COS-7 nuclear extract) (Homo sapiens, UniProt P41235-5 1-452).
T1 sequence: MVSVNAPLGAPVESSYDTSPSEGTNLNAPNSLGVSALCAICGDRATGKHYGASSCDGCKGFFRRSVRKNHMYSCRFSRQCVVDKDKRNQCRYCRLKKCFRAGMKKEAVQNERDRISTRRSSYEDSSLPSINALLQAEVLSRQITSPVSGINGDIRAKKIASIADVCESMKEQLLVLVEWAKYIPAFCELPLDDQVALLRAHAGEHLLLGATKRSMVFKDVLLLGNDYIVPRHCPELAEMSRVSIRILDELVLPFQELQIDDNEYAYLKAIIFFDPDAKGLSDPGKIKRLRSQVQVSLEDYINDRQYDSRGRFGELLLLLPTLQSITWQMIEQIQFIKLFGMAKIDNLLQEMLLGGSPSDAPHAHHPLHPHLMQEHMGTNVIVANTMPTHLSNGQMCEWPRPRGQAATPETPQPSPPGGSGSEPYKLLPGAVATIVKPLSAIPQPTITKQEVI
The experiment in a line: protein-binding microarray; COS-7 nuclear extract on double-stranded Agilent 4x180k PBM; binding buffer, salt, pH and temperature not given in the material; high values mean tight binding. The note with it: chain copies: 2; label: 3' end of strand 1 on the slide; dsDNA, one strand shown. A digest of the protocol:
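A custom Agilent SurePrint G3 4x180k array, spotted in quadruplicate with ~44,000 test sequences as ~60-nt oligonucleotides made double-stranded, was incubated with nuclear extracts. The extracts came from COS-7 cells transiently transfected by CaPO4 with a human HNF4α isoform expression vector. Bound HNF4α was imaged on an Agilent G2565CA scanner at 2-µm resolution, and the binding signal was taken as Agilent software's background-corrected, normalized gProcessedSignal.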
For “GGACTTTGGTGTCTGACAGATAAGATTTGGGCCTAGGGAGATTAGAGTATCGGTCGA”, the binding signal is 2.62 log2 normalized intensity.

Regarding “TATGACCTTTGCTTTTCAAGATTTTACCTAGCCTAGGGAGATTAGAGTATCGGTCGA”, the binding signal worked out at 2.72 log2 normalized intensity. Consider “GAGCAAAGGGCATGGAGGATTTAGATAACAGCCTAGGGAGATTAGAGTATCGGTCGA”, for which the binding signal turned out to be 0.728 log2 normalized intensity. Take “TCACCATATCCCTGAGAGGCCAGTTTGACCGCCTAGGGAGATTAGAGTATCGGTCGA”: the binding signal is 3.28 log2 normalized intensity. Next, “ATCTAGGTGAGGGATGAGGACTTTGATCAGGCCTAGGGAGATTAGAGTATCGGTCGA”: 6.79 log2 normalized intensity; “AAGCAAACAAAACACGGACTTTGAAGCTCCGCCTAGGGAGATTAGAGTATCGGTCGA”: 3 log2 normalized intensity. Next, “AGGATGTGTGCTCGAGGTGGACTTTCCCCCGCCTAGGGAGATTAGAGTATCGGTCGA”: 6.75 log2 normalized intensity; “CCTTGCCACCCACACTGCAGCAAAACTTTAGCCTAGGGAGATTAGAGTATCGGTCGA”: -0.731 log2 normalized intensity; “TTATCTTACATGCCTTATCTGGTTCAAAGGGCCTAGGGAGATTAGAGTATCGGTCGA”: 3.33 log2 normalized intensity.

As for “CCACTGCGACCTTTGCCCTCCCTAAATCCAGCCTAGGGAGATTAGAGTATCGGTCGA”, the binding signal turned out to be 7.84 log2 normalized intensity. The result for “GGAGTGACCCTGGGAGCAAAGGTCAAGAGTGCCTAGGGAGATTAGAGTATCGGTCGA” reads 7.55 log2 normalized intensity; that for “AACTGTACTTTGGACTGGGGACCTGGTCTGGCCTAGGGAGATTAGAGTATCGGTCGA”, 4.79 log2 normalized intensity; that for “CTGGTTCTGCAAGGCAACTGACCTTTGGATGCCTAGGGAGATTAGAGTATCGGTCGA”, 8.71 log2 normalized intensity.

For “GGCTCTCCCGGGGCGGGGGTGACCAGATTAGCCTAGGGAGATTAGAGTATCGGTCGA”, the binding signal was 1.07 log2 normalized intensity. Take “CTCCAGGGCACTGCCCTTTGGAACCTGCCCGCCTAGGGAGATTAGAGTATCGGTCGA”: the binding signal is 6.57 log2 normalized intensity.

As for “TTCAAATTCTTTGCCATGACCTTTGAAGCCGCCTAGGGAGATTAGAGTATCGGTCGA”, the binding signal was determined as 7.52 log2 normalized intensity. Next, “TGGGCCAGGTATTTGGACTTTTTGTAGTTTGCCTAGGGAGATTAGAGTATCGGTCGA”: 3.34 log2 normalized intensity. The result for “CTTCCACCCACTTTATCTTCTATAGGAATTGCCTAGGGAGATTAGAGTATCGGTCGA” reads 0.738 log2 normalized intensity. The result for “CCCTTCCTGCTTCCAGGCTTGTACCTTGACGCCTAGGGAGATTAGAGTATCGGTCGA” reads 3.23 log2 normalized intensity; that for “CTGTACCCTATGCACCCCACAGTGCTGTTTGCCTAGGGAGATTAGAGTATCGGTCGA”, 1.71 log2 normalized intensity; that for “GAAACCCTAAACCTGCAAACCTTTGACCTTGCCTAGGGAGATTAGAGTATCGGTCGA”, 5.96 log2 normalized intensity. Consider “AGCTGACGCCCCACCCCCTCCACCCCTGCCGCCTAGGGAGATTAGAGTATCGGTCGA”, for which the binding signal worked out at 6.68 log2 normalized intensity. Consider “AGTCCATGTGTTAAATAATAACACTCCCATGCCTAGGGAGATTAGAGTATCGGTCGA”, for which the binding signal was found to be -0.441 log2 normalized intensity. The result for “TTACATGCCTTATCTGGTTCAAAGGTCATTGCCTAGGGAGATTAGAGTATCGGTCGA” reads 8.2 log2 normalized intensity; that for “AAACGCTGAAGTCTCAAAGTTCACCACTTTGCCTAGGGAGATTAGAGTATCGGTCGA”, 3.3 log2 normalized intensity. The result for “CCATCAGTGGACTTTGACCTTGTTTTCAATGCCTAGGGAGATTAGAGTATCGGTCGA” reads 9.54 log2 normalized intensity; that for “GAGAAGTGAACTTTGCCCTCTCTTTCTGGAGCCTAGGGAGATTAGAGTATCGGTCGA”, 8.26 log2 normalized intensity; that for “TTATCTTGATGGTTAAAGTCCAATCTTCTGGCCTAGGGAGATTAGAGTATCGGTCGA”, 4.82 log2 normalized intensity. Next, “GGCGTGGACTTCGCTCCGCCGCTAGGTGGCGCCTAGGGAGATTAGAGTATCGGTCGA”: 3.13 log2 normalized intensity; “CCAACAGGTGAAGACATGCTGGTGTGTGATGCCTAGGGAGATTAGAGTATCGGTCGA”: 0.875 log2 normalized intensity.

Regarding “CCCTTTAGTGCCTGGATCTTGGAACAGGTCGCCTAGGGAGATTAGAGTATCGGTCGA”, the binding signal was 1.97 log2 normalized intensity. On to “AATTCTCATGGAGGACTTTGGCCTTTTGTGGCCTAGGGAGATTAGAGTATCGGTCGA”, for which the binding signal amounted to 6.71 log2 normalized intensity.

Take “CCTAGGTGCTGAAGATGCAACAGTGACCCAGCCTAGGGAGATTAGAGTATCGGTCGA”: the binding signal was found to be 3.1 log2 normalized intensity. Next, “TCTTGACCAGGCAAGCTTGACCTTTGATCCGCCTAGGGAGATTAGAGTATCGGTCGA”: 10 log2 normalized intensity; “GACCAGCGTGTGGCGCCATTTCAGGTCCACGCCTAGGGAGATTAGAGTATCGGTCGA”: 1.74 log2 normalized intensity; “TGAGACTTTCCTGTTGGGGAGCAAAGGTTAGCCTAGGGAGATTAGAGTATCGGTCGA”: 6.1 log2 normalized intensity. With “ACTACTAACCGAAAGTCTGACCCTTGACCAGCCTAGGGAGATTAGAGTATCGGTCGA”, the binding signal was found to be 7.2 log2 normalized intensity. In the case of “CCAGTTCTTTTGACCTTTGCCTCATTCTTAGCCTAGGGAGATTAGAGTATCGGTCGA”, the binding signal was 7.02 log2 normalized intensity. In the case of “GAGGCCAGTTTGACCTTTGCATTCTTACCCGCCTAGGGAGATTAGAGTATCGGTCGA”, the binding signal worked out at 7.03 log2 normalized intensity. Next, “TGGACAACTGTACTTTGGACTGGGGACCTGGCCTAGGGAGATTAGAGTATCGGTCGA”: 6.02 log2 normalized intensity.

“GCCCCTGGCTGGGCCCTGACCTCAAGTGACGCCTAGGGAGATTAGAGTATCGGTCGA”: the binding signal was found to be 2.6 log2 normalized intensity.

As for “CGCCCCCAACGGGCCACGCCCTGCACCCTAGCCTAGGGAGATTAGAGTATCGGTCGA”, the binding signal was determined as 4.07 log2 normalized intensity. Next, “TGCACTTTACGTAAGATAAGGTGAACATACGCCTAGGGAGATTAGAGTATCGGTCGA”: 1.09 log2 normalized intensity.

“ACTGATCTCTGGCTTGATCCCTGAACTTTGGCCTAGGGAGATTAGAGTATCGGTCGA”: the binding signal is 4.37 log2 normalized intensity. Turning to “TCCTTTTATCTTACATGCCTTATCTGGTTCGCCTAGGGAGATTAGAGTATCGGTCGA”, the binding signal was 1.64 log2 normalized intensity. On to “GGAACCAAGAGCAGATTTGTTTGCTCTTTAGCCTAGGGAGATTAGAGTATCGGTCGA”, for which the binding signal worked out at 0.915 log2 normalized intensity.
